The full list was thinned out, with the strongest signals kept by preference.
Legend:
Experiment in all cases: glycan array binding signal (z-score within array); higher = stronger binding
Conditions in all cases: glycan notation: IUPAC condensed, linker removed
[1] = target: GlcNAc(b1-2)[GlcNAc(b1-6)]Man(a1-6)[GlcNAc(b1-4)][GlcNAc(b1-2)Man(a1-3)]Man(b1-4)GlcNAc(b1-4)GlcNAc
Method in brief: (§1)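 The binding signal is a Z-score computed within each array. Data were drawn from 3228 arrays in the Consortium for Functional Glycomics database, restricted to those with a known protein sequence. Scores were averaged over arrays of the same protein sequence at different concentrations or buffers, and over linkers, and negative values can be taken as non-binding.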

[2] = target: GlcNAc(b1-3)Gal(b1-4)GlcNAc(b1-3)Gal(b1-4)GlcNAc(b1-2)Man(a1-3)[GlcNAc(b1-3)Gal(b1-4)GlcNAc(b1-3)Gal(b1-4)GlcNAc(b1-2)Man(a1-6)]Man(b1-4)GlcNAc(b1-4)GlcNAc
Method in brief: as §1

[3] = target: GlcNAc(b1-3)Gal(b1-4)GlcNAc(b1-3)Gal(b1-4)GlcNAc(b1-3)Gal(b1-4)GlcNAc(b1-2)Man(a1-3)[GlcNAc(b1-3)Gal(b1-4)GlcNAc(b1-3)Gal(b1-4)GlcNAc(b1-3)Gal(b1-4)GlcNAc(b1-2)Man(a1-6)]Man(b1-4)GlcNAc(b1-4)[Fuc(a1-6)]GlcNAc
Method in brief: as §1

[4] = target: GlcNAc(b1-3)Gal(b1-4)GlcNAc(b1-3)Gal(b1-4)GlcNAc(b1-3)Gal(b1-4)GlcNAc(b1-2)[GlcNAc(b1-3)Gal(b1-4)GlcNAc(b1-3)Gal(b1-4)GlcNAc(b1-3)Gal(b1-4)GlcNAc(b1-6)]Man(a1-6)[GlcNAc(b1-3)Gal(b1-4)GlcNAc(b1-3)Gal(b1-4)GlcNAc(b1-3)Gal(b1-4)GlcNAc(b1-2)Man(a1-3)]Man(b1-4)GlcNAc(b1-4)[Fuc(a1-6)]GlcNAc
Method in brief: as §1

[5] = target: Man(a1-2)Man(a1-2)Man(a1-3)Man
Method in brief: as §1

MurNAc(b1-4)GlcNAc = target: MurNAc(b1-4)GlcNAc
Method in brief: as §1

[6] = target: Neu5Ac(a2-3)Gal(b1-3)GlcNAc(b1-2)Man
Method in brief: as §1

[7] = target: Neu5Ac(a2-3)Gal(b1-4)GlcNAc(b1-2)Man(a1-3)[GlcNAc(b1-4)][Neu5Ac(a2-3)Gal(b1-4)GlcNAc(b1-2)Man(a1-6)]Man(b1-4)GlcNAc(b1-4)GlcNAc
Method in brief: as §1

[8] = target: Neu5Ac(a2-3)Gal(b1-4)GlcNAc(b1-6)[Neu5Ac(a2-3)Gal(b1-3)]GalNAc
Method in brief: as §1

[9] = target: Neu5Ac(a2-3)Gal(b1-4)[Fuc(a1-3)]GlcNAc(b1-2)Man
Method in brief: as §1

[10] = target: Neu5Ac(a2-3)Gal(b1-4)[Fuc(a1-3)]GlcNAc(b1-3)GalNAc
Method in brief: as §1

[11] = target: Neu5Ac(a2-3)Gal(b1-4)[Fuc(a1-3)]GlcNAc(b1-6)[Neu5Ac(a2-3)Gal(b1-3)]GalNAc
Method in brief: as §1

[12] = target: Neu5Ac(a2-3)GalNAc(b1-4)GlcNAc
Method in brief: as §1

Neu5Ac(a2-6)Gal = target: Neu5Ac(a2-6)Gal
Method in brief: as §1

[13] = target: Neu5Ac(a2-6)Gal(b1-4)GlcNAc(b1-2)Man(a1-3)[GlcNAc(b1-2)Man(a1-6)]Man(b1-4)GlcNAc(b1-4)GlcNAc
Method in brief: as §1

[14] = target: Neu5Ac(a2-6)Gal(b1-4)GlcNAc(b1-2)Man(a1-6)[GlcNAc(b1-2)Man(a1-3)]Man(b1-4)GlcNAc(b1-4)GlcNAc
Method in brief: as §1

[15] = target: Neu5Ac(a2-6)Gal(b1-4)GlcNAc(b1-2)Man(a1-6)[Man(a1-3)]Man(b1-4)GlcNAc(b1-4)GlcNAc
Method in brief: as §1

[16] = target: Neu5Ac(a2-6)Gal(b1-4)GlcNAc(b1-3)Gal(b1-4)GlcNAc(b1-3)Gal(b1-4)GlcNAc(b1-2)Man(a1-3)[Neu5Ac(a2-6)Gal(b1-4)GlcNAc(b1-3)Gal(b1-4)GlcNAc(b1-3)Gal(b1-4)GlcNAc(b1-2)Man(a1-6)]GalNAc
Method in brief: as §1

[17] = target: Neu5Ac(a2-6)Gal(b1-4)GlcNAc(b1-3)Gal(b1-4)[Fuc(a1-3)]GlcNAc(b1-3)Gal(b1-4)[Fuc(a1-3)]GlcNAc
Method in brief: as §1

[18] = target: Neu5Ac(a2-6)Gal(b1-4)GlcNAc6S
Method in brief: as §1

Neu5Gc(a2-3)Gal(b1-4)Glc = target: Neu5Gc(a2-3)Gal(b1-4)Glc
Method in brief: as §1

[19] = target: Neu5Gc(a2-3)Gal(b1-4)GlcNAc(b1-3)Gal(b1-4)GlcNAc(b1-2)Man(a1-3)[Neu5Gc(a2-3)Gal(b1-4)GlcNAc(b1-3)Gal(b1-4)GlcNAc(b1-2)Man(a1-6)]Man(b1-4)GlcNAc(b1-4)GlcNAc
Method in brief: as §1

[20] = target: Neu5Gc(a2-8)Neu5Ac(a2-3)Gal(b1-4)GlcNAc
Method in brief: as §1

[21] = target: Fuc(a1-2)Gal(b1-3)GlcNAc6S
Method in brief: as §1

[22] = target: Fuc(a1-2)Gal(b1-3)[Fuc(a1-4)]GlcNAc(b1-2)Man(a1-3)[Fuc(a1-2)Gal(b1-3)[Fuc(a1-4)]GlcNAc(b1-2)Man(a1-6)]Man(b1-4)GlcNAc(b1-4)GlcNAc
Method in brief: as §1

[23] = target: Fuc(a1-2)Gal(b1-3)[Fuc(a1-4)]GlcNAc(b1-2)Man(a1-6)[Fuc(a1-2)Gal(b1-3)[Fuc(a1-4)]GlcNAc(b1-2)Man(a1-3)]Man(b1-4)GlcNAc(b1-4)[Fuc(a1-6)]GlcNAc
Method in brief: as §1

[24] = target: Fuc(a1-2)Gal(b1-3)[Fuc(a1-4)]GlcNAc(b1-3)[Gal(b1-4)GlcNAc(b1-6)]Gal(b1-4)Glc
Method in brief: as §1

Fuc(a1-2)Gal(b1-4)Glc = target: Fuc(a1-2)Gal(b1-4)Glc
Method in brief: as §1

[25] = target: Fuc(a1-2)Gal(b1-4)GlcNAc(b1-3)[Fuc(a1-2)Gal(b1-4)GlcNAc(b1-6)]GalNAc
Method in brief: as §1

[26] = target: Fuc(a1-2)Gal(b1-4)[Fuc(a1-3)]GlcNAc(b1-3)[Neu5Ac(a2-6)Gal(b1-4)GlcNAc(b1-6)]Gal(b1-4)Glc
Method in brief: as §1

[27] = target: Fuc(a1-2)Gal6S(b1-4)Glc6S
Method in brief: as §1

[28] = target: Fuc(a1-2)[Gal(a1-3)]Gal(b1-3)GlcNAc(b1-2)Man(a1-3)[Fuc(a1-2)[Gal(a1-3)]Gal(b1-3)GlcNAc(b1-2)Man(a1-6)]Man(b1-4)GlcNAc(b1-4)GlcNAc
Method in brief: as §1

[29] = target: Fuc(a1-2)[Gal(a1-3)]Gal(b1-4)[Fuc(a1-3)]GlcNAc
Method in brief: as §1

[30] = target: Fuc(a1-2)[GalNAc(a1-3)]Gal(b1-4)GlcNAc(b1-3)Gal(b1-4)GlcNAc
Method in brief: as §1

[31] = target: Fuc(a1-3)[Gal(b1-4)]GlcNAc(b1-2)Man(a1-3)[Fuc(a1-3)[Gal(b1-4)]GlcNAc(b1-2)Man(a1-6)]Man(b1-4)GlcNAc(b1-4)GlcNAc
Method in brief: as §1

[32] = target: Fuc(a1-3)[Gal(b1-4)]GlcNAc(b1-3)Gal(b1-3)[Fuc(a1-4)]GlcNAc
Method in brief: as §1

[33] = target: Fuc(a1-3)[Gal(b1-4)]GlcNAc(b1-4)Gal(b1-4)[Fuc(a1-3)]GlcNAc(b1-4)Gal(b1-4)[Fuc(a1-3)]GlcNAc
Method in brief: as §1

[34] = target: Fuc(a1-3)[GalNAc(b1-4)]GlcNAc
Method in brief: as §1

[35] = target: Fuc(a1-3)[GalNAc(b1-4)]GlcNAc6S
Method in brief: as §1

[36] = target: Fuc(a1-3)[GalNAc3S(b1-4)]GlcNAc
Method in brief: as §1

[37] = target: Gal(a1-3)Gal(b1-3)[Fuc(a1-4)]GlcNAc(b1-2)Man(a1-3)[Gal(a1-3)Gal(b1-3)[Fuc(a1-4)]GlcNAc(b1-2)Man(a1-6)]Man(b1-4)GlcNAc(b1-4)GlcNAc
Method in brief: as §1

Gal(a1-4)GlcNAc = target: Gal(a1-4)GlcNAc
Method in brief: as §1

Gal(b1-3)Gal = target: Gal(b1-3)Gal
Method in brief: as §1

Gal(b1-3)Gal(b1-4)GlcNAc = target: Gal(b1-3)Gal(b1-4)GlcNAc
Method in brief: as §1

Gal(b1-3)GalNAc = target: Gal(b1-3)GalNAc
Method in brief: as §1

[38] = target: Gal(b1-3)GlcNAc(b1-2)Man(a1-3)[Gal(b1-3)GlcNAc(b1-2)Man(a1-6)]Man(b1-4)GlcNAc(b1-4)GlcNAc
Method in brief: as §1

[39] = target: Gal(b1-3)GlcNAc(b1-3)Gal(b1-4)[Fuc(a1-3)]GlcNAc(b1-6)[Gal(b1-3)GlcNAc(b1-3)]Gal(b1-4)Glc
Method in brief: as §1

[40] = target: Gal(b1-4)GlcNAc(b1-2)Man(a1-3)[GlcNAc(b1-2)Man(a1-6)]Man(b1-4)GlcNAc(b1-4)GlcNAc
Method in brief: as §1

[41] = target: Gal(b1-4)GlcNAc(b1-2)Man(a1-6)Man(b1-4)GlcNAc(b1-4)GlcNAc
Method in brief: as §1

[42] = target: Gal(b1-4)GlcNAc(b1-2)[Gal(b1-4)GlcNAc(b1-6)]Man(a1-6)[Gal(b1-4)GlcNAc(b1-2)Man(a1-3)]Man(b1-4)GlcNAc(b1-4)GlcNAc
Method in brief: as §1

[43] = target: Gal(b1-4)GlcNAc(b1-6)GalNAc
Method in brief: as §1

[44] = target: Gal3S(b1-3)[Fuc(a1-4)]GlcNAc
Method in brief: as §1

Gal3S(b1-4)GlcNAc = target: Gal3S(b1-4)GlcNAc
Method in brief: as §1

B1: EPL1 (Trichoderma atroviride), A0PCX2 (protein)
chain: MQLSNLFKLALFTAAVSADTVSYDTGYDDASRSLTVVSCSDGTNGLITRYHWQTQGQIPRFPYIGGAQAVAGWNSPNCGTCWKLTYSGKTIYVLAIDHTAAGFNIGLDAMNALTNGNAVALGRVSATASQVAVSNCGL
glycan array binding signal (z-score) [1]: -0.514
glycan array binding signal (z-score) [2]: 0.862
glycan array binding signal (z-score) [3]: 0.866
glycan array binding signal (z-score) [4]: 0.127
glycan array binding signal (z-score) [5]: -0.108
glycan array binding signal (z-score) (MurNAc(b1-4)GlcNAc): -0.51
glycan array binding signal (z-score) [6]: -0.068
glycan array binding signal (z-score) [7]: -0.469
glycan array binding signal (z-score) [8]: -0.379
glycan array binding signal (z-score) [9]: -0.347
glycan array binding signal (z-score) [10]: 1.06
glycan array binding signal (z-score) [11]: 0.767
glycan array binding signal (z-score) [12]: -0.428
glycan array binding signal (z-score) (Neu5Ac(a2-6)Gal): -0.387
glycan array binding signal (z-score) [13]: -0.298
glycan array binding signal (z-score) [14]: -0.056
glycan array binding signal (z-score) [15]: -0.436
glycan array binding signal (z-score) [16]: 0.008
glycan array binding signal (z-score) [17]: -0.291
glycan array binding signal (z-score) [18]: 0.855
glycan array binding signal (z-score) (Neu5Gc(a2-3)Gal(b1-4)Glc): -0.246
glycan array binding signal (z-score) [19]: 0.362
glycan array binding signal (z-score) [20]: -0.344

B2: CCL1 (Coprinopsis cinerea) (protein)
chain: MDTQAKPPAGRYVIYNRVLSPNGEKLALTYPGYQREALTLTPLHHSANQIWILNNWDATTSSLTPETARNTQVGWGSGNVPIVLPPGNYVWTLASSAGGYIIQDGGKTVYWNAGEAVANTKVSIGGDNGLQARWIFERV
glycan array binding signal (z-score) [21]: -0.097
glycan array binding signal (z-score) [22]: -0.006
glycan array binding signal (z-score) [23]: -0.148
glycan array binding signal (z-score) [24]: -0.144
glycan array binding signal (z-score) (Fuc(a1-2)Gal(b1-4)Glc): -0.127
glycan array binding signal (z-score) [25]: -0.025
glycan array binding signal (z-score) [26]: -0.142
glycan array binding signal (z-score) [27]: -0.033
glycan array binding signal (z-score) [28]: -0.131
glycan array binding signal (z-score) [29]: -0.138
glycan array binding signal (z-score) [30]: -0.161
glycan array binding signal (z-score) [31]: 0.237
glycan array binding signal (z-score) [32]: 1.7
glycan array binding signal (z-score) [33]: 1.68
glycan array binding signal (z-score) [34]: 8.48
glycan array binding signal (z-score) [35]: 13.6
glycan array binding signal (z-score) [36]: 7.46
glycan array binding signal (z-score) [37]: -0.081
glycan array binding signal (z-score) (Gal(a1-4)GlcNAc): -0.164
glycan array binding signal (z-score) (Gal(b1-3)Gal): -0.15
glycan array binding signal (z-score) (Gal(b1-3)Gal(b1-4)GlcNAc): -0.151
glycan array binding signal (z-score) (Gal(b1-3)GalNAc): -0.163
glycan array binding signal (z-score) [38]: -0.119
glycan array binding signal (z-score) [39]: 0.276
glycan array binding signal (z-score) [40]: -0.106
glycan array binding signal (z-score) [41]: -0.133
glycan array binding signal (z-score) [42]: -0.131
glycan array binding signal (z-score) [43]: -0.142
glycan array binding signal (z-score) [44]: -0.116
glycan array binding signal (z-score) (Gal3S(b1-4)GlcNAc): -0.123
